Bioassay records from PubChem BioAssay.
The entries come from a sample that favours hits as a whole.
KDM5B inh = KDM5B demethylase inhibition; Q9UGL1; KDM5B demethylase, FDH-coupled NADH fluorescence (FDH is formaldehyde dehydrogenase); Potency, µM (highest dose often 57.7 µM), actives largely listed as inhibitors; 220,000 tested, 2.6% active; AID 1347165; active means well fitted inhibition curve with a large enough effect; further: 0% is about no effect; nearly all actives have a fitted effect of over 70% in size
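qHTS format, multiple compound concentrations. Buffer 50 mM HEPES pH 7.5/0.01% Tween-20; 200 nM KDM5BΔAP final; 10 min compound preincubation; substrate-mix levels 12.5 µM peptide, 25 µM α-KG, 0.25 mM NAD⁺; 30 min RT; ΔRFU.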
An asterisk follows results filed as active; i = inactive; ! = not confirmed by another sample. Potency means the concentration at half of the fitted maximal effect.

SMILES	KDM5B inh
O=C(COc1ncnc2ccccc12)Nc1ccccc1	i
CCNCc1ccc(C)o1	i
CC(C)NC(=O)c1nc(-c2ccsc2)c2cnccn12	40µM*
O=C(CSc1ncnc2sc3c(c12)CCC3)NCc1ccc(F)cc1	i
COc1ccc(C)cc1C(=O)NCCc1c[nH]c2ccccc12	i
Cc1ccc(C(=O)N2CCCC3(C2)Nc2cccnc2NC3=NC2CCCC2)cc1F (stereo unspecified)	28µM*
O=C(NC1CCCC1)N1CC(Oc2ccccc2-c2nc(-c3ccccc3)no2)C1	28µM*
COCCNC(=O)c1nn(-c2ccc(C)cc2)c(=O)c2c1c1ccccc1n2C	i
CC(=O)c1ccc(N2CCN(C(=O)c3ccc(Cn4cncn4)cc3)CC2)cc1	i
O=C(NCCc1noc(-c2cccnc2)n1)C1CCC1	i
Cc1cccc(OC[C@H]2C[C@@H](NC(=O)C3CCCC3)[C@H](O)[C@@H]2O)n1	i
O=C(NCCc1ccccc1)c1ccc(CSc2nc3ccncc3n2Cc2ccc(F)cc2)cc1	i
CONC(=O)COc1ccc(C(C)(C)C)cc1	i
CCCCn1c(Br)nc2c(=O)n(C)c(=O)n(C)c21	i
O=C1C(=O)N(c2ccccn2)C(c2cccc(Oc3ccccc3)c2)/C1=C(\O)c1ccccc1 (stereo unspecified)	i
c1cncc(-c2nnc3n2CCN(Cc2ccsc2)C3)c1	i
CCc1ccccc1OCC(=O)c1ccc2c(c1)N(CCCC(=O)NCCOC)C(=O)CO2	i
Cc1cc(C)c(C#N)c(N2CCC3(CCC(=O)N(CC(C)O)C3)CC2)n1 (stereo unspecified)	28µM*
CSc1cccc(NC(=O)/C=C/c2cccc(F)c2)c1	i
COc1ccc(-c2noc([C@@H]3Cc4nc[nH]c4CN3C(=O)CSCC(=O)O)n2)cc1	i
Cc1ccc2nc(-c3ccc(NC(=O)c4cccc([N+](=O)[O-])c4C)cc3)oc2c1	i
COCCCNC(=O)N1CCCC(COc2ccccc2C(=O)N2CCCCC2)C1 (stereo unspecified)	i
Cc1ccccc1-n1c(SC(C)C(=O)c2ccc(Br)cc2)nnc1N1CCOCC1 (stereo unspecified)	i
CNC(=O)c1cc[nH]c1C1CCCN(C(=O)Cc2cccnc2)C1 (stereo unspecified)	i
Cc1onc(-c2ccccc2)c1C(=O)NC(C)CCc1ccccc1 (stereo unspecified)	i
SMILES	KDM5B inh
CCC[C@@H]1CN(C(=O)c2ccc(-c3ccc(C)o3)cc2)C[C@H]1NC(C)=O	28µM*
CC1(C)C2CCC1(C(=O)Nc1ccc(F)c(F)c1)C(=O)C2 (stereo unspecified)	i
O=C(CC(c1cccc([N+](=O)[O-])c1)c1cn(Cc2ccc(F)cc2)c2ccccc12)N1CCCC1 (stereo unspecified)	i
CCOC(=O)COc1ccccc1/C=C(/C#N)c1nc2ccc(C)cc2[nH]1	i
CC(C)NC(=O)Cc1csc2nc(-c3ccccc3)cn12	i
COc1ccc(NC(=O)N2CCCC3(C2)Nc2cccnc2NC3=NC2CCCC2)c(C)c1 (stereo unspecified)	25µM*
COc1ccc(NC(=O)c2cc3c(=O)n(Cc4cccnc4)ccc3nc2C)cc1OC	i
CCN(CC)S(=O)(=O)c1ccc(NC(=O)COC(=O)c2nn(C)c(=O)c3ccccc23)cc1	i
Cc1cc(C)c(CNC(=O)c2nc(-c3ccccc3)cc3[nH]ccc23)c(=O)[nH]1	i
N[C@@H](CO)c1nc(C2CCOCC2)nn1-c1ccccc1F	25µM*
O=C1CC2(CCN(S(=O)(=O)c3cccs3)CC2)Oc2ccccc21	18µM*
O=C(Cn1ccn2nc(-c3ccc(F)cc3)c(CO)c2c1=O)NCc1ccccc1Br	22µM*
Cc1[nH]c2ccc(C(=O)OCC(=O)N3CCCC3=O)cc2c1C	i
Cc1ccc(CNC(=O)C2(CCO)CCN(c3ncccn3)C2)o1 (stereo unspecified)	28µM*
CCc1ccc(NC(=O)C2CCn3c(C(=O)c4ccccc4)ccc32)cc1 (stereo unspecified)	i
Cc1ccc(NC(=O)C2=COCCO2)cc1Cl	i
CC1CCC(NC(=O)c2cccc(C#N)c2)CC1 (stereo unspecified)	i
O=C(NC1CC(=O)N(c2cccc(F)c2)C1)C1CCCCC1 (stereo unspecified)	i
CC(C)CC(NC(=O)C1CC1)C(=O)N(C)C (stereo unspecified)	i
CC(C(=O)Nc1ccc(F)cc1)N(C)Cc1ccc2c(c1)OCCO2 (stereo unspecified)	i
Cc1ccc(C(=O)CC(=O)c2ccc(C)c(C)c2)cc1C	i
CCOC(=O)c1nn(Cc2ccccc2)c2c1CN(C(=O)CC1C(=O)Nc3ccc(OC)cc31)CC2 (stereo unspecified)	i
COc1ccccc1NC(=O)Cn1ccc2ccc(Cl)cc21	i
CN(Cc1ccccc1)C(=O)C[C@@H]1c2nc(NC(=O)CC(C)(C)C)sc2C[C@@H]2[C@](C)(CO)[C@H](O)CC[C@]21C	i
COc1ccccc1CN1CCNc2cc(-c3ccnc(C)c3)ncc2C1	i
SMILES	KDM5B inh
CC(=O)Nc1ncc2c(n1)CC(c1ccc(C(C)(C)C)cc1)CC2=O (stereo unspecified)	i
O=C(NCCCn1ccnc1)c1ccc(-c2ccccc2)cc1	i
Cc1ccc(C(=O)NCc2ccc(-c3csc(C)n3)cc2)cc1	i
CCc1nc2c(=O)n(CC(=O)N3CCN(c4cccc(C)c4C)CC3)nc(C)c2s1	i
O=C(NCCO)c1nc(-c2cccc3[nH]ccc23)no1	i
COc1ccc(NC(=O)c2nc(-c3ccccc3)oc2C)cc1	i
COC(=O)CNC(=O)c1nc(-c2cc(Cl)cc(Cl)c2)c2ccccn12	25µM*
COC(=O)COCC(=O)N1Cc2[nH]cnc2C[C@H]1c1nc(-c2ccc(F)c(Cl)c2)no1	i
O=C(Nc1cccc(F)c1)N1Cc2[nH]cnc2C[C@H]1c1nc(-c2ccc(C(F)(F)F)cc2)no1	i
Cn1cc(C(=O)NC2CCN(Cc3nnc(C(C)(C)C)o3)CC2)cn1	i
CCC(C)NC(=O)C1=CC(c2cccc(OC)c2)=NS(=O)(=O)N1C (stereo unspecified)	i
COc1ccc(C(=O)N[C@@H]2CN(c3ncccn3)C[C@H]2CN(C)C)cc1F	25µM*
COCc1cccc(-c2n[nH]c3c2CC(=O)N(CC2CC2)C3)c1	i
OCc1cccc(-c2ccc3ncc(Nc4ccccc4Cl)n3n2)c1	i
O=C(COc1cccc(-c2nnc3n2CCCC3)c1)N1CCN(c2ccccc2F)CC1	i
CC(c1nnc(-c2cccs2)o1)N(C)Cc1ccc(Br)cc1 (stereo unspecified)	i
C#CCNC(=O)c1nc(-c2ccsc2)c2cnccn12	32µM*
Cc1cc(=O)n(CC(=O)Nc2ccc(N(C)C)cc2)c(-c2ccc(Cl)cc2)n1	i
CCC(C(=O)NCCn1ccn2nc(-c3cccc(OC)c3)cc2c1=O)c1ccccc1 (stereo unspecified)	i
COc1ccc2[nH]cc(C(C(=O)O)N3CCCC3)c2c1 (stereo unspecified)	i
COc1ccc(-n2nnc3c(N4CCN(C(=O)Cc5cccs5)CC4)ncnc32)cc1	i
Nc1ccccc1OCCCc1ccccc1	i
Cc1cc(C)n(CCc2nnc(Nc3ccn(Cc4ccccc4Cl)n3)s2)n1	i
CC1CCCN(S(=O)(=O)c2ccc3c(c2)C(C)(C)C(=O)N3CC(=O)NC2CCCCCC2)C1 (stereo unspecified)	i
CCc1ccc(N2CC(c3noc(-c4nccc5ccccc45)n3)CC2=O)cc1 (stereo unspecified)	32µM*
